Data from PubChem BioAssay.
Active and inactive are the calls of the source.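 Rule for the calls, unless noted: active = fluorescence slope after compound addition differing from the mean of all screened samples at 99.7% confidence, in either direction; inactive = the rest.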

Tests used:
[1] = inhibitors of TNFa-induced NFkB p65 translocation, primary screen, imaging, HUVEC, MLSMR starter and 10KST1 sets (AID 438;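 active = inhibition above 20% together with a positive visual image hit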;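 note: compound added about 3h40 before a 20 min TNFalpha stimulation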;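 for inhibition: signal is the nuclear over cytoplasmic p65 intensity ratio per well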); settings: HUVEC TNFa-induced p65 nuclear translocation; cell count: measured here: nuclei count (cytotoxicity indicator), at 2.08 µM; inhibition: at 2 µM, stronger effect = higher value, 0% TNFa-plus-vehicle, 100% no-TNFa wells
[2] = inhibitors of mutant huntingtin aggregation, primary screen, imaging, exon1htt(103Q)mCFP cells, high-content imaging (AID 483;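 active = visual image review flags a hit and inhibition of aggregation exceeds 20%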;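 note: compound exposure lasted 3 days before fixation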;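 for nuclei count: percent of the per-plate median nuclei count of sample wells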); settings: exon1htt(103Q)mCFP cell line, aggregate imaging, at 2 µM; inhibition of aggregation: stronger effect = higher value; nuclei count: measured here: cell count, toxicity
[3] = inhibitors of E-selectin induction by TNFa, primary screen, imaging, HUVEC, immunofluorescence, MLSMR starter and 10KST1 sets (AID 487;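 active = visually confirmed hit in the image check and inhibition above 20%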;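 for inhibition: signal is fraction of cell area covered by stained E-selectin grains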;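 for nuclei count: 100% = median nuclei count of all wells on the same plate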); settings: HUVEC TNFalpha-induced E-selectin immunofluorescence imaging, at 2 µM; inhibition: stronger effect = higher value; nuclei count: measured here: cell number, toxicity
[4] = biological target: Voltage-gated potassium channel subunit beta-2 (Rattus norvegicus) (UniProt P62483); assay: KvBeta enzyme negative modulators, primary screen, biochemical, NADPH fluorescence (AID 622;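 active = fluorescence slope higher than the sample average by over 3 SD, cut at about -0.22 in these data, passing the limit was not always enough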;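 note: slope of raw intensity against log time taken from 70 to 1610 s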); settings: recombinant KvBeta, 4-cyanobenzaldehyde reduction, at 10 µM, stronger effect = higher value
Chain of Voltage-gated potassium channel subunit beta-2 (Rattus norvegicus) (P62483 whole entry, looked up): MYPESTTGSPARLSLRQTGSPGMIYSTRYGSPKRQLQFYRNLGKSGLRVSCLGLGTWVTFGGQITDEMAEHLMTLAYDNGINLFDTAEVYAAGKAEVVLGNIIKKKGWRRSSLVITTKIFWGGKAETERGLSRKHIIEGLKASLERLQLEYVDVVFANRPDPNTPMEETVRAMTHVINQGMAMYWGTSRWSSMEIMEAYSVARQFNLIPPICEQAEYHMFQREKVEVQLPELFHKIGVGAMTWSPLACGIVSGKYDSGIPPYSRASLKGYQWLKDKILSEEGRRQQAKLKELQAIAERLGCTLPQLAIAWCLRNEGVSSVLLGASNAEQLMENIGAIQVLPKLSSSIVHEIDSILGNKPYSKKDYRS

[5] = biological target: Voltage-gated potassium channel subunit beta-2 (Rattus norvegicus) (UniProt P62483); assay: KvBeta positive modulators, primary screen, biochemical, NADPH fluorescence (AID 623;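 active = NADPH fluorescence slope more negative than the mean of all samples by about 3 SD, 99.7% confidence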;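 note: fluorescence intensity change per second fitted from 20 to 320 s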); settings: Recombinant KvBeta, NADPH fluorescence decrease slope, 10 min; at 10 µM; stronger effect = lower value
[6] = biological target: Alpha-2C adrenergic receptor (Homo sapiens) (UniProt P18825); assay: modulators of alpha2C/GIRK thallium flux, primary screen, cell-based, HEK293 alpha2C/GIRK1/2 (AID 624); settings: thallium flux BTC fluorescence, at 10 µM, actives lie on both sides;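 note: slope of fluorescence ratio to pre-addition baseline per second over 15 to 24 s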
Chain of Alpha-2C adrenergic receptor (Homo sapiens) (P18825 whole entry, looked up): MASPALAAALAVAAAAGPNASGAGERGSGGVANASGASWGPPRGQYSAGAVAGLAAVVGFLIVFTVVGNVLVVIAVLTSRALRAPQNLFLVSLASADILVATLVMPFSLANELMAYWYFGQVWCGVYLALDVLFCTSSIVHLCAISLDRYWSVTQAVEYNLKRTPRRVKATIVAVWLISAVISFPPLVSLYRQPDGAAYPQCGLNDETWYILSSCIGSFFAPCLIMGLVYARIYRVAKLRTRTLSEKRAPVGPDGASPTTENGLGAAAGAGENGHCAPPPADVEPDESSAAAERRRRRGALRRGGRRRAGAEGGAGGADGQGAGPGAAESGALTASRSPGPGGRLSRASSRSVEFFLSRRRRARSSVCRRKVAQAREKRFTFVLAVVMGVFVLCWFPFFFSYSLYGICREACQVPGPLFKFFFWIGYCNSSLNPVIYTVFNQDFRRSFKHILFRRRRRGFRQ

[7] = inhibitors of Sendai virus-induced IRF3 signaling, primary screen, TLR/RLR signaling modifier project, cell-based, Sendai virus stimulus, luciferase, 10K MLSCN set (AID 602276;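 active = inhibition at or above 50% at 10 µM; inactive = inhibition below 50%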;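 note: firefly luciferase from ISG56 promoter only with Renilla not read in this screen; 0% = Sendai virus plus DMSO and 100% = medium plus DMSO without virus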); settings: HEK293 RL24 IRF3 luciferase reporter, at 10 µM, stronger effect = higher value
[8] = inhibitors of poly I:C-induced TLR3 signaling, primary screen, cell-based, poly I:C stimulus, luciferase, 10K MLSCN set (AID 602277;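 active = inhibition of the reporter signal at or above 50%; inactive = inhibition below 50%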); settings: HEK293-TLR3 RL24 IRF3 luciferase reporter, at 10 µM, stronger effect = higher value

SMILES | cell count [1] | inhibition [1] | inhibition of aggregation [2] | nuclei count [2] [%] | inhibition [3] | nuclei count [3] [%] | fluorescence slope [4] | NADPH fluorescence slope [5] | slope [6] | inhibition [7] | inhibition [8]
COCCOC(=O)C1=C(N)OC2=C(C(=O)CC(C)(C)C2)C1c1cccnc1 (centres undefined) | 662 | 4.8% (inactive) | 9.7% (inactive) | 139 | 22.6% (inactive) | 112 | -0.452 (inactive) | -4.3e-05 (inactive) | 0.00687 (inactive) | -8.98% (inactive) | 19% (inactive)
CCC(=O)N1CCN(CCN=CC2=C(O)CC(C)(C)CC2=O)CC1 | 476 | 4% (inactive) | 1.1% (inactive) | 105 | 5.8% (inactive) | 111 | -0.518 (inactive) | -2.4e-05 (inactive) | 0.00473 (inactive) | 8.29% (inactive) | 11.4% (inactive)
COc1ccc(CC(=O)OCn2nnc3ccccc3c2=O)cc1 | 423 | -7% (inactive) | -25.9% (inactive) | 120 | -7.5% (inactive) | 115 | -0.416 (inactive) | -4.2e-05 (inactive) | 0.00601 (inactive) | 12% (inactive) | 16.4% (inactive)
Cc1sc2nc(SCC(=O)NCCO)n(C)c(=O)c2c1C | 368 | 4.3% (inactive) | 12.1% (inactive) | 109 | 4.8% (inactive) | 112 | -0.343 (inactive) | -5.2e-05 (inactive) | 0.00646 (inactive) | 5.26% (inactive) | 26% (inactive)
COc1cccc(C(=O)Nc2c(C(N)=O)oc3ccccc23)c1 | 702 | -14.6% (inactive) | 28.5% (inactive) | 89.2 | -34.6% (inactive) | 121 | -0.545 (inactive) | -4.8e-05 (inactive) | 0.00682 (inactive) | 10.6% (inactive) | 25.5% (inactive)
O=C(C1CCCN1S(=O)(=O)c1cccc2cccnc12)N1CCn2c1nc1ccccc12 (centres undefined) | 626 | -1.1% (inactive) | -15.8% (inactive) | 117 | -28.6% (inactive) | 124 | -0.63 (inactive) | -1.3e-05 (inactive) | 0.00657 (inactive) | 8.59% (inactive) | 21.7% (inactive)
NC(=O)C1CCN(C(=O)c2cc3n(n2)C(C(F)(F)F)CC(c2ccco2)N3)CC1 (centres undefined) | 537 | -5.4% (inactive) | 2.5% (inactive) | 93.4 | -83.5% (inactive) | 100 | -0.543 (inactive) | 1.2e-05 (inactive) | 0.00594 (inactive) | 18.6% (inactive) | 24.2% (inactive)
COc1ccc(C(=O)CSc2nc(C)cc(=O)[nH]2)cc1 | 291 | 6.5% (inactive) | 13.9% (inactive) | 92.1 | 43.1% (inactive) | 98.7 | -0.506 (inactive) | 2.1e-06 (inactive) | 0.0048 (inactive) | 14.8% (inactive) | 9.5% (inactive)
COC(=O)c1cc2ccsc2n1CC(=O)Nc1cc(C)cc(C)c1 | 510 | -9.5% (inactive) | -2.7% (inactive) | 115 | -22.5% (inactive) | 109 | -0.374 (inactive) | 9.4e-06 (inactive) | 0.0119 (inactive) | -21% (inactive) | -31% (inactive)
COCCNC(=O)c1ccc(CS(=O)(=O)c2c(Cl)cccc2Cl)o1 | 462 | -6.8% (inactive) | 22.9% (inactive) | 103 | -46.3% (inactive) | 112 | -0.428 (inactive) | 2.4e-05 (inactive) | 0.00478 (inactive) | -1.52% (inactive) | 24.5% (inactive)
Nn1c(SCC(=O)Nc2ccc(S(=O)(=O)N3CCCC3)cc2)nnc1C(F)(F)F | 704 | -3.3% (inactive) | -7% (inactive) | 104 | -33.2% (inactive) | 128 | -0.504 (inactive) | -6.5e-05 (inactive) | 0.00607 (inactive) | 9.87% (inactive) | 12.8% (inactive)
COc1ccc(CCNC(=O)c2cc(C(C)C)on2)cc1OC | 825 | 9.2% (inactive) | -27% (inactive) | 102 | 2.8% (inactive) | 110 | -0.567 (inactive) | -1.2e-05 (inactive) | 0.00632 (inactive) | 2.63% (inactive) | 18.2% (inactive)
CCOC(=O)c1cccc(NC(=O)C2CCN(S(=O)(=O)c3cccs3)CC2)c1 | 369 | -5.7% (inactive) | 3.6% (inactive) | 90.7 | -45.4% (inactive) | 128 | -0.634 (inactive) | -3.5e-05 (inactive) | 0.00624 (inactive) | 3.96% (inactive) | 5.8% (inactive)
O=C(CN(CC1CCCO1)C(=O)CCC(=O)Nc1ccccn1)NCC1CCCO1 (centres undefined) | 634 | -1.6% (inactive) | -13.7% (inactive) | 122 | -8.5% (inactive) | 122 | -0.421 (inactive) | -3e-05 (inactive) | 0.00568 (inactive) | 13.4% (inactive) | 15.3% (inactive)
